# ChEMBL document CHEMBL3988442, “University of Dundee, Small-Polar-MMV Screening Library” (2021)
# Target: AMP-activated protein kinase, AMPK (Homo sapiens) (UniProt P54646+O43741+P54619+Q9UGJ0+Q9Y478+Q13131+Q9UGI9)
# Assay: AMP-dependent Kinase enzyme assay. An in vitro enzyme assay that detects ADP turnover that is directly proportional to AMPK activity. This uses naive AMPK that is activated during the assay with MK-8722
# Format: functional
# Parameters: scale not given: direction of the effect not stated beside the values
# Settings: 30 µM
row,Structure (SMILES),Percent Effect [%]
1,C=C(C)Cn1nc(C)c(CN2CCN(C3CCCCC3)C(=O)C2)c1C,10.7
2,CCNC(=O)c1ccc(NC2CCOC3(CCCCC3)C2)nn1 (stereo not given),3.88
3,O=C(CCc1ccsc1)NCC1CCN(C2CC2)C1 (stereo not given),-5.43
4,CCc1nnc(CNC(=O)CCC2CCCN(C)C2)s1 (stereo not given),-1.32
5,CN(C)Cc1ccc(C(=O)N2CCCC(COc3ccc(F)cc3)C2)o1 (stereo not given),7.84
6,O=S(=O)(NCCCn1cncn1)c1ccc2c(c1)OCCCO2,10.2
7,CCn1cc(-c2cc(C(=O)N3CCOCC3)c3cc(Cl)ccc3n2)cn1,11.8
8,CC(C)c1cc(C2CCN(C(=O)Cn3cncn3)CC2)[nH]n1,29.2
9,O=C1NC(C(=O)NCc2cccnc2Oc2ccc(F)c(F)c2)CO1 (stereo not given),0.367
10,CN(C)c1nc2c(c(=O)[nH]1)CCN(C(=O)C1CCCO1)C2 (stereo not given),2.77
11,COc1ncc(NCc2cccc(C#N)c2)cc1C(N)=O,8.6
12,Cc1cc(CNC(=O)c2cc(NC(=O)C(C)C)ccc2Cl)no1,4.16
13,CC(=O)N1CCCN(C(=O)NC(C)Cn2ccnc2)CC1 (stereo not given),-5.96
14,Cc1cccc(C(C(=O)NC(C)(C)CN2CCOCC2)N(C)C)c1 (stereo not given),-14.1
15,CCC(NC(=O)C(C)C)c1ccccc1C (stereo not given),8.49
16,O=C(Cc1cccnc1)N1CCCC(c2cc(C(F)(F)F)[nH]n2)C1 (stereo not given),2.17
17,Cc1cc(CN(C)C(=O)Nc2ccccc2C)no1,9.79
18,Cc1cc(F)ccc1N1CCCC(NC(=O)CCc2ccncc2)C1 (stereo not given),14.9
19,Cc1ccc(C(=O)N(C)CC(=O)N2CCCC2)c(C)c1,-2.76
20,Cc1cc(C(=O)N2CCNC(=O)C2)c(C)n1Cc1ccccn1,-10.9

row,Structure (SMILES),Percent Effect [%]
1,CCC(=O)N(c1ccc(C(=O)OC)cc1C)C(C)C,-4.13
2,CC(NCC(=O)Nc1ccc(N2CCCCCC2)cc1)c1cccs1 (stereo not given),16.8
3,CC(NCc1ccnc(OC2CCC2)c1)c1cnn(C)c1 (stereo not given),6.18
4,CCc1oc(C(=O)NC(C)c2ncn[nH]2)cc1CN1CCCC1 (stereo not given),-1.83
5,c1ccc(C2CN(C3CC3)CC3(CCN(Cc4cscn4)CC3)C2)cc1 (stereo not given),4.81
6,COc1cccc(CNC(=O)C(C)N2CC(n3nc(C)cc3C)C2)c1 (stereo not given),0.116
7,COc1ccc(CCn2cnc(C#N)n2)cc1,-6.21
8,COc1ccc(N2CCN(Cc3nc(CSC)no3)CC2=O)cc1,1.27
9,O=C(C1CC1)N1CCCCCC1C1CCN(c2ncccn2)CC1 (stereo not given),-6.9
10,O=C(Cc1c[nH]c(=O)[nH]c1=O)N1CCCCC1CCc1cccc(O)c1 (stereo not given),1.27
11,Cc1ccc(C(NC(=O)CCCN2CCCCC2)C(=O)O)cc1 (stereo not given),11.8
12,Cc1occc1CNc1ncccc1S(N)(=O)=O,6.37
13,Cc1cnn(C2CN(CCOc3cccc(C#N)c3)C2)c1,3.61
14,Cc1ccc(-c2cc(C(=O)NCC3CCOC3)n[nH]2)s1 (stereo not given),-4.75
15,CCn1ncnc1C(C)Nc1cc(C2CCNCC2)nc(C)n1 (stereo not given),-7.46
16,Cc1ncoc1C(=O)N1CCCC(c2ccc3c(N)nn(C)c3n2)C1 (stereo not given),11.4
17,CC(NC(=O)C1CCCCC1)c1cc(O)nc(-c2cccnc2)n1 (stereo not given),5.58
18,COCCN(Cc1ccccn1)C(=O)Nc1cccnc1-n1cccn1,-0.778
19,CC1CN(Cc2cccc(CN)c2)CCO1 (stereo not given),-4.57
20,CCN(CC)C(=O)N1CCOCC1c1c(C)nn(C)c1C (stereo not given),2.79
